Among the data in the supplement of paper PMC6555819 are PBM binding z-score values, retold here.

Common to all, as to assay: PBM binding z-score (relative to random genomic background probes); higher = stronger binding; sequences stand for … in GC…GCGATTGACAGCGTAGAATGAAGG
For assay [1], the system named is FXR:RXRa (NR concentration 270 nM, RXRa partner concentration 90 nM). In a few lines: (§1)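 Random background probes are the reference for binding z-scores. These scores derive from regression-normalized fluorescence on custom Agilent 4×180K protein-binding microarrays incubated 1 h with ligand-free nuclear receptor dimers. Binding was detected with antibodies against each partner (one per run).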

Assay [2] has as its system LXRa:RXRa (NR concentration 270 nM, RXRa partner concentration 90 nM). In a few lines: as §1
Assay [3] has as its system LXRa homodimer (NR concentration 270 nM). In a few lines:
as §1

Assay [4] concerns LXRb:RXRa (NR concentration 270 nM, RXRa partner concentration 90 nM). In a few lines:
as §1

Assay [5] concerns LXRb homodimer (NR concentration 270 nM). In a few lines:
as §1

Assay [6] relates to PPARa:RXRa (NR concentration 270 nM, RXRa partner concentration 90 nM). In a few lines:
as §1

The subject of assay [7] is PPARg:RXRa (NR concentration 180 nM, RXRa partner concentration 90 nM). In outline:
as §1

For assay [8], the system named is PPARg:RXRa 270nM:90nM, anti-RXR (NR concentration 270 nM, RXRa partner concentration 90 nM). In a few lines:
as §1

The subject of assay [9] is PPARg:RXRa 30nM:10nM, anti-RXR (NR concentration 30 nM, RXRa partner concentration 10 nM). In outline: as §1
Assay [10] has as its system PPARg:RXRa 90nM:30nM, anti-RXR (NR concentration 90 nM, RXRa partner concentration 30 nM). In a few lines: as §1
Assay [11] has as its system PPARg:RXRa DBDmut IVT, anti-RXR (DBD mutation: RXRa K156A/R161A, NR concentration 270 nM, RXRa partner concentration 90 nM). In a few lines: as §1
For assay [12], the system named is PPARg:RXRa IVT, anti-PPARg (NR concentration 270 nM, RXRa partner concentration 90 nM). In a few lines: as §1
Assay [13] concerns PPARg DBDmut:RXRa IVT, anti-PPARg (DBD mutation: PPARg1 K132A/R137A, NR concentration 270 nM, RXRa partner concentration 90 nM). In outline:
as §1

The test system of assay [14] is PPARg DBDmut IVT, anti-PPARg (DBD mutation: PPARg1 K132A/R137A, NR concentration 270 nM). In a few lines:
as §1

Assay [15] has as its system PPARg homodimer (NR concentration 180 nM). In outline: as §1
For assay [16], the system named is PXR:RXRa (NR concentration 270 nM, RXRa partner concentration 90 nM). In a few lines:
as §1

The subject of assay [17] is PXR homodimer (NR concentration 270 nM). In outline: as §1
Assay [18] relates to RARa:RXR (NR concentration 270 nM, RXRa partner concentration 90 nM). In a few lines:
as §1

Assay [19] deals with RARa homodimer (NR concentration 270 nM). In a few lines:
as §1

As for CGAACTAGGACATCCAGGACAGTGAATACATTGA, the PBM binding z-score is 0.00191 in [1]; -0.483 in assay [2]; 0.0183 in assay [3]; -0.213 in [4]; -0.407 in assay [5]; 0.451 in assay [6]. Besides, the PBM binding z-score in assay [7] came out at 1.35; in [8] it was 0.774; in assay [9] it was 0.322; in assay [10] it was 0.462; in [11] it was 5.1; in assay [12], 4.07. The PBM binding z-score is 0.493 in [13]; 0.652 in assay [14]; 0.302 in assay [15]; -0.363 in assay [16]; 0.206 in assay [17]; 0.00684 in assay [18]. The PBM binding z-score in assay [19] was 0.136.

For CCTACTGGGCCAAAGGTCCTTGATTCCAATGCTC, the PBM binding z-score in assay [1] was -0.0555; in assay [2], -0.225; in [3], -0.404; in assay [4], 0.0817; in [5] it was -0.832; in assay [6], 3.84. The PBM binding z-score in assay [7] was 8.78; in assay [8] it was 8.68; in assay [9], 8.07; in assay [10], 8.91; in assay [11] it was 5.03; in assay [12], 5.07. Moreover, the PBM binding z-score in assay [13] was -0.487; in assay [14] it was -1.06; in [15], 0.826; in assay [16], -0.225; in assay [17], -0.792; in [18], 0.089. In addition, the PBM binding z-score in assay [19] was -0.831.

On to TAGCCTAGGTCAGATCGGGCGAGTATACGCTATA, for which the PBM binding z-score in assay [1] was 1.73; in assay [2] it was 1.03; in assay [3] it was -0.449; in [4] it was 0.569; in [5], -0.387; in assay [6], 1.58. Moreover, the PBM binding z-score in assay [7] was 0.654; in assay [8], 1.08; in assay [9] it was -0.174; in [10] it was 0.958; in assay [11], 0.488; in assay [12], 1.31. In addition, the PBM binding z-score in [13] was -0.335; in assay [14], -0.507; in assay [15], 0.138; in assay [16], 0.314; in [17], -0.678; in assay [18], 0.971. Further, in assay [19], the PBM binding z-score is -1.26.

Turning to CGTCCAAGGTCAGCAGGTCACTGAAAGCGACGTG, the PBM binding z-score turned out to be 6.56 in assay [1]; 4.66 in assay [2]; 0.808 in assay [3]; 3.7 in assay [4]; 0.0267 in [5]; 5.5 in assay [6]. Further, the PBM binding z-score in assay [7] was found to be 5.54; in assay [8] it was 5.5; in [9], 1.58; in [10], 4.01; in assay [11] it was 3.75; in assay [12] it was 4.56. The PBM binding z-score in assay [13] is 0.394; in assay [14] it was -1.07; in assay [15], 5.36; in assay [16] it was 4.71; in [17], 0.781; in [18], 6.22. Besides, the PBM binding z-score in assay [19] turned out to be 2.7.

For the sequence CGTTCAAGGTCATAGGAGGTCAGTGAAGACAGAT, the PBM binding z-score in assay [1] came out at 7.91; in [2] it was 7.81; in assay [3] it was 5.4; in [4], 6.52; in assay [5], 1.26; in [6] it was 6.19. For the same sequence, the PBM binding z-score in [7] stood at 6.82; in [8] it was 6.49; in assay [9] it was 2.97; in [10], 5.27; in assay [11], 3.95; in [12] it was 5.26. Besides, the PBM binding z-score in [13] was found to be 1.34; in [14], 2.03; in assay [15], 5.42; in assay [16], 6.86; in [17] it was 5.84; in assay [18], 6.33. The PBM binding z-score in assay [19] is 3.73.

As to CGTCGGAGGACAACAGGAGGTCAGAGCTGCCAGA, the PBM binding z-score in [1] is 1.46; in [2] it was 2.29; in assay [3] it was 2.3; in [4], 1.48; in assay [5], -0.649; in assay [6], 1.98. The PBM binding z-score was 0.434 in [7]; 0.482 in assay [8]; -0.532 in assay [9]; 0.226 in assay [10]; 0.202 in assay [11]; 0.616 in assay [12]. Also, the PBM binding z-score in assay [13] was -1.5; in assay [14], -1.4; in [15] it was 2.42; in assay [16], 2.5; in assay [17] it was 0.93; in assay [18] it was 2.58. Moreover, in assay [19], the PBM binding z-score was found to be 0.114.

In the case of TTACGAAGGTGAAAGGTCGTTGATGCACGCCTTG, the PBM binding z-score in assay [1] is 3.43; in assay [2], 3.33; in assay [3] it was 0.283; in assay [4] it was 2.75; in [5], -0.598; in assay [6], 5.25. In addition, the PBM binding z-score in assay [7] was found to be 8.12; in assay [8], 7.35; in assay [9], 6.74; in [10], 8.17; in assay [11], 2.05; in [12], 4.53. In addition, the PBM binding z-score was found to be 0.416 in assay [13]; 0.212 in assay [14]; 1.39 in assay [15]; 3.77 in assay [16]; 0.289 in [17]; 5.13 in assay [18]. In [19], this sequence came in with a PBM binding z-score of 0.203.
